ALOX12 inh: inhibitors of human 12S-lipoxygenase ALOX12. P18054. purified 12hLO, xylenol orange hydroperoxide absorbance. 580,000 compounds, 1.1% hits. AID 1671190. Potency, µM (titrated, usually from 108 µM), for the others: at the highest dose activity change, negative = inhibition, most hits filed as inhibitors; also: % is scaled to controls: 0 for no effect and ±100 for the full control effect
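Purified human 12hLO (150 nM final) in 25 mM Hepes, 0.01% Triton X-100, pH 7.0 was preincubated 15 min at room temperature with compound. Then 40 uM arachidonic acid was added, 30 min. Hydroperoxide was read by Fe-XO absorbance ratio 573/405 nm.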
mIDH1 inhibitor: inhibitors of human mutant IDH1 R132H; Potency, µM (titrated, usually from 76.6 µM), for inactives: top-dose activity change, negative = inhibition, hits mostly inhibitors; 390,000 compounds, 0.093% hits; IDH1-R132H enzyme, NADPH consumption, diaphorase/resazurin fluorescence; O75874; also: % is scaled to controls: 0 for no effect and ±100 for the full control effect; nearly all actives have a fitted effect of over 65% in size
Target sequence (O75874 whole entry R132H, stated change not applied): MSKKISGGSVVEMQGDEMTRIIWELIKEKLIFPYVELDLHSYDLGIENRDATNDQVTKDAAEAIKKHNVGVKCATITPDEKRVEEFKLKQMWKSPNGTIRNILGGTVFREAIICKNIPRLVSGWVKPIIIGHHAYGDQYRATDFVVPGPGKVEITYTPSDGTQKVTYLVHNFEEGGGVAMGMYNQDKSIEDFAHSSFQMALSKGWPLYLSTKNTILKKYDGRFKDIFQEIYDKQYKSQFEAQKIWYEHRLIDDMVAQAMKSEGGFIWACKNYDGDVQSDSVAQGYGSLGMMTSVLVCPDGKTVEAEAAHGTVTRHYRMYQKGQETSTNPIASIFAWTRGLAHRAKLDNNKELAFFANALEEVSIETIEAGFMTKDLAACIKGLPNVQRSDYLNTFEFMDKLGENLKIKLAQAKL
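IDH1-R132H (0.5 ug/mL dispensed) in pH 7.5 Tris buffer was preincubated 30 min with compound, then given a substrate mix of 0.016 mM NADPH and 2 mM alpha-KG for 80 min at room temperature; remaining NADPH was read by diaphorase/resazurin fluorescence.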
GRP78 ERSR act: inducers of ER stress response in human glioma cells; 420,000 compounds, 0.02% hits; Potency, µM, inactives show at the highest dose activation, hits mostly activators; U87-MG GRP78 promoter luciferase reporter, 16 h; also: series mostly up to about 76 µM; % of control where 0% means no effect; nearly all actives have a fitted effect of over 35% in size
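ERSR induction read as luciferase luminescence (Bright-Glo, 10 min at room temperature) in stably transfected human U87-MG glioma cells exposed to compounds for 16 h, using GRP78 as sensor.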
Anesthetic bind: candidate novel general anesthetic via apoferritin binding | P02791 | apoferritin/1-aminoanthracene competitive binding, fluorescence | Potency, µM (top dose mostly 77.5 µM), inactives show at the top dose activity change, negative = displacement, hits mostly inhibitors | 350,000 compounds, 0.074% hits | AID 485281; also: % is scaled to controls: 0 for no effect and ±100 for the full control effect; nearly all actives have a fitted effect of over 20% in size
Target sequence (P02791 2-175 limits assumed): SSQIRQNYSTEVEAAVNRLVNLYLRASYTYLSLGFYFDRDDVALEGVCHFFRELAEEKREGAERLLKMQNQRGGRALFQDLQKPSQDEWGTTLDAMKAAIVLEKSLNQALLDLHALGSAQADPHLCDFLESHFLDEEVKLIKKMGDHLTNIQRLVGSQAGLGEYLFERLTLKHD
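Probe: 1-aminoanthracene (50% saturated, PBS). Protein: horse-spleen apoferritin, 10 uM. Incubation: 10 min, room temperature. Detection: 380 nm excitation, 535 nm emission. Analysis: normalized response, four-parameter Hill.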
TrxR1 inh: blocks rat thioredoxin reductase 1; 390,000 compounds, 1% hits; O89049; AID 588453; Potency, µM (highest dose often 114 µM), without a hit: at the highest dose activity change, negative = inhibition, hits mostly inhibitors; recombinant rTrxR1, NADPH fluorescence consumption, selenite substrate; also: % is scaled to controls: 0 for no effect and ±100 for the full control effect; nearly all actives have a fitted effect of over 65% in size
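Rat TrxR1 (90 nM in the dispensed reagent) was pre-reduced with 400 uM NADPH for 5 min at room temperature, then incubated with compound for 15 min. After 400 uM selenite was added, NADPH fluorescence (Ex 340/Em 450 nm) was followed for 8 min.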
TrxR1 substrate: rat thioredoxin reductase 1 substrate activity | O89049 | purified TrxR1 substrate turnover, NADPH consumption readout | Potency, µM (titrated, usually from 114 µM), for the others: top-dose activity change, negative = substrate turnover | 390,000 compounds, 0.01% hits | AID 588456; also: % is scaled to controls: 0 for no effect and ±100 for the full control effect; nearly all actives have a fitted effect of over 50% in size
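Rat TrxR1, dispensed at 90 nM, was prereduced with 400 uM NADPH (final) for 5 min at ~22 deg C, then incubated with compound 15 min before 400 uM selenite. A first-read NADPH fluorescence drop versus no-compound background flagged substrates.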
* = called active by the depositor; ? = inconclusive; / = not tested or not shown; [ ] = another dose, or the depositor's remark. Hits are enriched below; roughly 1.7% of the tested compounds scored in any of these assays. Calls follow the shape of the dose curve; as a rule, active = well fitted curve in the direction sought with a large enough effect; inconclusive = small, poorly fitted or top-dose-only effect, or another doubt; inactive = no such curve, though single readings can be large; an effect the other way counts as inactive or inconclusive. Potency is read from the fitted curve at half-maximal effect.

SMILES	ALOX12 inh	mIDH1 inhibitor	GRP78 ERSR act	Anesthetic bind	TrxR1 inh	TrxR1 substrate
Cn1c(=O)c2c(ncn2CC(=O)NCCCO)n(C)c1=O	4%	/	/	/	/	/
COCCN1C(=O)c2cccn2CC1CNC(=O)NCc1ccc(F)cc1 (centres undefined)	44%	/	/	/	/	/
CS(=O)(=O)N1CCC2(CC1)CN(C(=O)c1ccc(Cl)cc1)CCO2	7%[6.33 µM]	/	/	/	/	/
O=C(/C=C/c1ccc(-c2ccccc2Br)o1)c1ccccc1	-45%	/	/	/	/	/
Cc1ccc(CNC(=O)CSc2ccsc2[N+](=O)[O-])cc1	-10%	-4%	3%	-14%	50µM*	-11%
COCCNC(=O)C(C)(C)n1cc(NC(=O)COCc2ccccc2)cn1	-4%	/	/	/	/	/
Cc1ccc(NCCC(=O)c2cc3ccccc3o2)cc1Br	35µM*	/	/	/	/	/
COc1ccc(/C=C/C(=O)NC(=S)NCC2CCCO2)cc1 (centres undefined)	-30%	2%	-5%	?	29%[57.1 µM]	18%[57.1 µM]
O=C(c1ccc2ccccc2n1)N1CCOC(C(F)(F)F)C1 (centres undefined)	19%	/	/	/	/	/
O=C(O)C(Cc1ccccc1)N1C(=O)/C(=C/c2cccnc2)SC1=S (centres undefined)	?	-5%	-5%	-5%	-20%	-18%
CCNC(=S)NNC(=O)c1cc(-c2cccc(OC)c2)nc2ccccc12	-24%	3%	4%	?	-18%[11.4 µM]	-2%[11.4 µM]
CCOC(=O)C1=C(O)/C(=C\c2ccc(CNS(=O)(=O)c3ccc(Br)cc3)o2)N=C1C	45µM*	-8%	-4%	-9%	14µM*	0%
CC(=O)NC1(C)CCN(Cc2cccc(-c3cccc(Cl)c3)c2)C1 (centres undefined)	40µM*	/	/	/	/	/
O=C(NC(=S)NCc1ccc(F)cc1)c1ccccc1	16µM*	1%	2%	-8%	13µM*	-13%
CCOC(=O)c1cc2c(C)n(-c3ccc(OCC)cc3)c(C)c2ccc1=O	40µM*	-7%	8%	?	-29%	-19%
Cc1ccc(C(=O)C(C#N)C(=O)Nc2ccccc2C)s1 (centres undefined)	-10%	/	/	/	/	/
COc1ccccc1-c1cnn(C(C)(C)C(=O)NCc2ccccc2Br)c1	-17%	/	/	/	/	/
CCOC(=O)C1CCN(C(=O)Cn2nc(CC)n3c(cc4occc43)c2=O)CC1	-12%	-6%	-2%	-9%	5%	-1%
Cc1[nH]c(=S)c(C#N)c(C)c1Cc1ccccc1	?	1%	-3%	-4%	-13%	4%
Cc1nn(CN2CCN(S(=O)(=O)c3ccc(C#N)cc3)CC2)c(=O)c2ccccc12	-12%	/	/	/	/	/
CC(C)c1ccc(NC(=O)CSc2nc3ccccc3nc2N2CCCC2)cc1	6.3µM*	-10%	-1%	-14%	27%[57.1 µM]	-3%[57.1 µM]
COc1ccc(C(=O)COC(=O)CCC(=O)c2cc(C)sc2C)c(OC)c1	-27%	/	/	/	/	/
Cc1cccc(CS(=O)(=O)c2ncc(Cl)c(C(=O)NCc3ccccc3)n2)c1	-9%	4%	-13%	?	6.3µM*	-2%
Cc1cc(O)c(C=O)c2c1C(=O)Oc1c(CO)c(O)c3c(c1O2)C(O)OC3=O (centres undefined)	/	-13%	-1%	?	50µM*	-7%
N#C/C(=C/c1cccc(C#N)c1)C(=O)c1c[nH]c2cc(F)ccc12	11µM*	/	/	/	/	/
SMILES	ALOX12 inh	mIDH1 inhibitor	GRP78 ERSR act	Anesthetic bind	TrxR1 inh	TrxR1 substrate
Clc1ncc(C#Cc2ccccc2)c2ncncc12	/	/	/	/	18µM*	35%
O=C(CN1C(=O)NC2(CCOCC2)C1=O)Nc1ccccc1	20%	/	/	/	/	/
Cc1ccc(-c2nc3cnccn3c2Nc2ccc(C(C)C)cc2)o1	/	/	/	/	13µM*	5%
CCN(CC)CCN1C(=O)C(O)=C(C(=O)c2cccs2)C1c1ccc(C)o1 (centres undefined)	-8%	0%	-3%	-2%	16µM*	3%[57.1 µM]
O=[N+]([O-])c1ccccc1-c1ccc(C(=S)N2CCCC2)o1	40µM*	16%	10%	56µM*	-32%	-9%
O=C(NNc1ccccc1C(F)(F)F)c1sccc1Br	40µM*	4%	-1%	-13%	1%	-8%
CCCN1C(=O)Cc2ccccc2C1C(=O)NCc1cccc(F)c1 (centres undefined)	26%	/	/	/	/	/
Cn1c(N)c(C#N)c2c(c1=S)CSC(C)(C)C2	-22%	3%	-3%	-18%	?	-13%
Nn1c(SCC(=O)Nc2ccc(F)c(F)c2)nnc1C1CCCCC1	1%	1%	1%	4.5µM*	5%[57.1 µM]	9%[57.1 µM]
CCCCN1C(=O)CC[C@H]2CN(C(=O)Cc3c[nH]c(=O)n(C)c3=O)CC[C@H]21	-24%	/	/	/	/	/
c1ccc(-c2nc3ccccc3nc2-c2nc3ccccc3[nH]2)cc1	1%	/	/	/	/	/
O=C1C(Br)=C(c2ccccc2)C(c2ccccc2)=C1c1ccccc1	/	6%	-3%	/	0.71µM*	-8%
O=S(=O)(c1ccc2nnn(O)c2c1)N1CCOCC1	-22%	9%	-3%	/	56µM*	-6%
O=C(CCCc1c[nH]c2ccccc12)N[C@@H]1CCOC[C@H]1OCC1CC1	23%	/	/	/	/	/
O=C(c1ccco1)N1N=C(c2ccc(Cl)cc2)CC1c1ccco1 (centres undefined)	?	1%	-8%	-12%	40µM*	-4%
O=C(/C=C/c1cccc(C(F)(F)F)c1)c1cccc(N2CCCC2=O)c1	-15%	/	/	/	/	/
CC(C)NC[C@H]1Cn2c(-c3ccc(Cl)cc3)cnc2CO1	-4%[176 µM]	/	/	/	/	/
CCCCNC(=O)c1ccc(CC)s1	-13%	/	/	/	/	/
Cc1cccc(-c2nc(CS(=O)CC(=O)NC3CCCC(C)C3C)c(C)o2)c1 (centres undefined)	-15%	11%	-4%	?	16µM*	-5%[57.1 µM]
CCN(CC)CCN(C(=O)CCS(=O)(=O)c1ccccc1)c1nc2c(C)cc(C)cc2s1	1%	1%	-6%	-7%	?	-3%
O=C(/C=C1\NC2(CCCC2)Cc2ccccc21)N1CCOCC1	?	2%	-5%	-1%	40µM*	-4%
CCOC(=O)/C=C/C(=O)Nc1nccs1	-11%	8%	-7%	-12%	50µM*	-3%
Nc1nc(-c2ccco2)c(-c2ccco2)s1	?	8%	-1%	?	50µM*	2%
O=C(NS(=O)(=O)NC(=O)c1ccccc1)c1ccccc1	11µM*	/	/	/	/	/
CCCCCCn1c(-c2cccs2)n[nH]c1=S	28µM*	-2%	-2%	-19%	-6%	19%

Screening results from PubChem BioAssay.
